A short description of test [1]: binders of probe aFSTL3 on microarray, primary screen, stem cell growth factor project, biochemical, small-molecule microarray, fluorescence 635/667 (AID 1064).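 Further: measures binding of the biotinylated anti-FSTL3 antibody to printed compounds.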 The settings on record: higher = more signal.
Test [2] is described as follows: binders from COS7 lysate, DM2A8 probe, primary screen, torsin A project, cell lysate, small-molecule microarray, fluorescence 635/667 (AID 1065). The settings on record: higher = more signal, COS7 lysate expressing mutant human TOR1A.
Test [3] can be described thus: binders of probe aFGF2 on microarray, primary screen, stem cell growth factor project, biochemical, small-molecule microarray, fluorescence 635/667 (AID 1067).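 Further: measures binding of biotinylated aFGF2 protein to printed compounds on slides; z-score merges feature fluorescence and signal-to-noise across triplicate slides.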 The following applies: higher = more signal.
Test [4] in a line: binders of probe aFGF10 on microarray, primary screen, stem cell growth factor project, biochemical, small-molecule microarray, fluorescence 635/667 (AID 1071).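 Further: score merges 667 nm spot intensity and signal to noise from triplicate slides.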 The following applies: higher = more signal.
The target in test [5] is Neurogenic locus notch homolog protein 2 (Homo sapiens) (UniProt Q04721). Put plainly: Notch2 binders on small-molecule microarrays, primary screen, biochemical, small-molecule microarray, 635 nm fluorescence, stem cell growth factors (AID 1073). The following applies: Notch2 binding, higher = more signal.
Test [6] has as its target Pro-neuregulin-1, membrane-bound isoform (Homo sapiens) (UniProt Q02297). Description: NRG1 binders on small-molecule microarrays, primary screen, psychiatric disease protein project, biochemical, small-molecule microarray, fluorescence 635/667 (AID 1075).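 Further: score combines 667 nm spot fluorescence with signal to noise.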 The settings on record: NRG1 binding, 635 nm fluorescence, higher = more signal.
The subject of test [7] is Neuregulin-1 EGF-like domain. Description: binders of neuregulin-1 EGF-like domain, primary screen, biochemical, small-molecule microarray, 635 nm fluorescence (AID 1081).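 Further: binding of the protein to compounds printed on small-molecule microarray slides.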 The settings on record: small-molecule microarray binding, higher = more signal.
Test [8] in a line: FRG1 promoter luciferase signal modulators, primary screen, FRG1 inhibition for FSHD, cell-based, C2C12 myotubes, firefly/Renilla luciferase, luminescence (AID 1084). The following applies: higher = more signal, called active from +8 up or from −8 down.
A short description of test [9]: binders of probe aFST on microarray, primary screen, stem cell growth factor project, biochemical, small-molecule microarray, fluorescence 635/667 (AID 1086).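 Further: score merges 667 nm fluorescence with signal-to-noise of each printed compound spot.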 The settings on record: higher = more signal.
Test [10] is described as follows: binders of probe aHhip on microarray, primary screen, stem cell growth factor project, biochemical, small-molecule microarray, fluorescence 635/667 (AID 1087).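 Further: score merges spot fluorescence at 667nm with spot signal to noise ratio.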 The following applies: higher = more signal.
Test [11] relates to PRMT1 (protein arginine N-methyltransferase 1). Put plainly: PRMT1 binders on small-molecule microarrays, primary screen, biochemical, small-molecule microarray, 635 nm fluorescence (AID 1088).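 Further: binding of Prmt1 protein to compounds spotted on small-molecule microarray slides.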 The settings on record: small-molecule microarray binding, higher = more signal.
Test [12] is described as follows: yeast growth modulation, basal conditions, primary screen, YJM789 clinical isolate, OD600, 24 h (AID 1089).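 Further: growth of clinical yeast isolate S. cerevisiae YJM 789 seeded 1000 cells per well; test concentration not given here.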 The settings on record: S. cerevisiae YJM789 growth, higher = more signal, called active from +8 up or from −8 down.
Test [13] is described as follows: fission yeast growth modulation, primary screen, strain 972, OD600, 24 h, no modulator (AID 1090).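 Further: basal condition with compound alone and no growth modifier present; test concentration not given here.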 The following applies: S. pombe 972 growth, higher = more signal, called active from +8 up or from −8 down.
Test [14] can be described thus: S. cerevisiae growth modulation with rapamycin, primary screen, strain BY4716, OD600, 96 h (AID 1091). Further: test concentration not given here. The settings on record: higher = more signal, called active from +8 up or from −8 down.
Test [15] addresses Torsin-1A-interacting protein 2 (Homo sapiens) (UniProt Q8NFQ8). Put plainly: LULL1 binders on small-molecule microarray, primary screen, cell lysate, human LULL1 lysate, 635/667 nm fluorescence (AID 1092).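 Further: score merges per-feature 667 nm fluorescence with signal-to-noise.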 The settings on record: hLULL1 lysate binding, 635 nm fluorescence, higher = more signal.
Test [16] is described as follows: E. coli growth modulation, two-sided OD650, primary screen, E. coli filamentation project, strain DRC41, 24 h (AID 1093).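 Further: MC1000 strain lacking acrAB efflux and sulA so SOS filamentation is blocked; test concentration not given here.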 The settings on record: OD650, 24 h, higher = more signal, called active from +8 up or from −8 down.
A short description of test [17]: small-molecule microarray binders of probe aLefty2, primary screen, biochemical, biotinylated probe, 635/667 nm fluorescence (AID 1094).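 Further: score merges spot fluorescence near 667 nm with spot signal-to-noise ratio.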 The settings on record: higher = more signal.
For test [18], the system named is Noggin (protein binding on small-molecule microarray). Put plainly: Noggin binders on small-molecule microarray, primary screen, biochemical, 635/667 nm fluorescence (AID 1095).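 Further: score merges 667 nm feature fluorescence with signal to noise over triplicate slides.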 The following applies: 635 nm fluorescence, higher = more signal.
Test [19] deals with Neurogenic locus notch homolog protein 3 (Homo sapiens) (UniProt Q9UM47). Put plainly: NOTCH3 binders on small-molecule microarray, primary screen, biochemical, 635/667 nm fluorescence (AID 1096). The settings on record: NOTCH3 binding, 635 nm fluorescence, higher = more signal.
Neurogenic locus notch homolog protein 3 (Homo sapiens), sequence (Q9UM47 whole entry, looked up): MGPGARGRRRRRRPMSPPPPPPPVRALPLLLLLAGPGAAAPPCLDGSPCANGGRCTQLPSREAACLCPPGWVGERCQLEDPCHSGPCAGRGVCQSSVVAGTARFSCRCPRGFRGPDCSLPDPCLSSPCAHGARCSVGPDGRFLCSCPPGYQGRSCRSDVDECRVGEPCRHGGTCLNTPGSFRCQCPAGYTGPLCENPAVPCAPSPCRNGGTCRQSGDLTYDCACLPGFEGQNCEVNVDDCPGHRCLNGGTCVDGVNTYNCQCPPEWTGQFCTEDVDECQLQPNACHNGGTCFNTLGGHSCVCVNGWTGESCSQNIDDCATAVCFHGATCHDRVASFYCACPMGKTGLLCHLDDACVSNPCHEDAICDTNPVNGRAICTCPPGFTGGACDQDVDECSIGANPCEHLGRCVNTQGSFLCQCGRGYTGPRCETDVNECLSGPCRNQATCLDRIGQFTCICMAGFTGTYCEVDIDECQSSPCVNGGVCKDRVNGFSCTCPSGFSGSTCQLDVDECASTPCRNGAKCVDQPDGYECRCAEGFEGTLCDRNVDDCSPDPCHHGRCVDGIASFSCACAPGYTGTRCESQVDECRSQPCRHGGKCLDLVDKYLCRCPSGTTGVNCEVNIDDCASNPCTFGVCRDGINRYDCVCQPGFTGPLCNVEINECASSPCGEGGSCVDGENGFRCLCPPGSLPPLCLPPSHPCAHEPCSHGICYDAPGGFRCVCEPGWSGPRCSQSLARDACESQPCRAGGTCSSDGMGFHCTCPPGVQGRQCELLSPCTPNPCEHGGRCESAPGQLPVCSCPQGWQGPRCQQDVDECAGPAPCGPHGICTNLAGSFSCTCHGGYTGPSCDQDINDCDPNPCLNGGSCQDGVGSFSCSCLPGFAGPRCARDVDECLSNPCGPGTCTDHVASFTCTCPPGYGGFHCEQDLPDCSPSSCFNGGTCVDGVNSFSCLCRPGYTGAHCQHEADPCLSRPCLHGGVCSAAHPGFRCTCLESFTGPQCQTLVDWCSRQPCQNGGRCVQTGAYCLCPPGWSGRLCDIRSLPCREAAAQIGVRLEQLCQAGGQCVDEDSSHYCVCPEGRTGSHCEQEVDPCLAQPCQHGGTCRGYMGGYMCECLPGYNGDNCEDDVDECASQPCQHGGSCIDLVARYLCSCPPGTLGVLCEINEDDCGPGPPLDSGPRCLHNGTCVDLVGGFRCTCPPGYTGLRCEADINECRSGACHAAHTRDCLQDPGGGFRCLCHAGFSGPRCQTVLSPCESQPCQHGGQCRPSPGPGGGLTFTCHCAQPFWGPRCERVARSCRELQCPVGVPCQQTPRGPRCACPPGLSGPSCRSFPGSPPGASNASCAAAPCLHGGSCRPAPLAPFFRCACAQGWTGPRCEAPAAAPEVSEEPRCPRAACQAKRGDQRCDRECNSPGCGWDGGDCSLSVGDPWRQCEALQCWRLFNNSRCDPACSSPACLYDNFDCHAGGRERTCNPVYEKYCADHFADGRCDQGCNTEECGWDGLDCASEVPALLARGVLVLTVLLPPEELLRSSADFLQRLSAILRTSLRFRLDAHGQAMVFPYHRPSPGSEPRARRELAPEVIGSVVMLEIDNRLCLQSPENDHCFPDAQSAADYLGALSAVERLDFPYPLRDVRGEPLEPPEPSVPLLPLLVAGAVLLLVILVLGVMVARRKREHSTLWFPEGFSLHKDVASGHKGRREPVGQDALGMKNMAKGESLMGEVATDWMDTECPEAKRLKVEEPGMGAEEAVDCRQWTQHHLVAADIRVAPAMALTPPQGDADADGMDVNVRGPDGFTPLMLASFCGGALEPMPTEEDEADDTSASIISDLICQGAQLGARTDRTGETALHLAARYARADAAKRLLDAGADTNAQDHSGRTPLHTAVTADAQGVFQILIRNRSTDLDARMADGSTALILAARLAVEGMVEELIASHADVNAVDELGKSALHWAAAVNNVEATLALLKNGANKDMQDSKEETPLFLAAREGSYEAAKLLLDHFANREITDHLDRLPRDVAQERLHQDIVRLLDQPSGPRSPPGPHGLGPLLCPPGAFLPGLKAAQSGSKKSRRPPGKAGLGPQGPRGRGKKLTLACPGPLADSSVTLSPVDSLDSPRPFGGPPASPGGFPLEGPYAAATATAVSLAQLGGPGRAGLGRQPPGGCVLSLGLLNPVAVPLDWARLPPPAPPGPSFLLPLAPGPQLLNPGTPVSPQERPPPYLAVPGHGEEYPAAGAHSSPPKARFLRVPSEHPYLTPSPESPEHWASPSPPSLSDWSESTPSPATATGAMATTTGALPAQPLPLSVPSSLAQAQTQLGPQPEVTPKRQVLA
The nature of test [20]: small-molecule microarray binders of probe aEGFR, primary screen, biochemical, biotinylated probe, 635/667 nm fluorescence (AID 1097).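 Further: probe is a biotinylated anti-EGFR antibody binding compounds printed on slides; score combines fluorescence near 667 nm and signal to noise of each spot.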 The settings on record: higher = more signal.

Structures are written as SMILES. Activity calls are given as the source filed them.

Pro-neuregulin-1, membrane-bound isoform (Homo sapiens), sequence (Q02297 whole entry, looked up, the tested form may be a part, canonical isoform): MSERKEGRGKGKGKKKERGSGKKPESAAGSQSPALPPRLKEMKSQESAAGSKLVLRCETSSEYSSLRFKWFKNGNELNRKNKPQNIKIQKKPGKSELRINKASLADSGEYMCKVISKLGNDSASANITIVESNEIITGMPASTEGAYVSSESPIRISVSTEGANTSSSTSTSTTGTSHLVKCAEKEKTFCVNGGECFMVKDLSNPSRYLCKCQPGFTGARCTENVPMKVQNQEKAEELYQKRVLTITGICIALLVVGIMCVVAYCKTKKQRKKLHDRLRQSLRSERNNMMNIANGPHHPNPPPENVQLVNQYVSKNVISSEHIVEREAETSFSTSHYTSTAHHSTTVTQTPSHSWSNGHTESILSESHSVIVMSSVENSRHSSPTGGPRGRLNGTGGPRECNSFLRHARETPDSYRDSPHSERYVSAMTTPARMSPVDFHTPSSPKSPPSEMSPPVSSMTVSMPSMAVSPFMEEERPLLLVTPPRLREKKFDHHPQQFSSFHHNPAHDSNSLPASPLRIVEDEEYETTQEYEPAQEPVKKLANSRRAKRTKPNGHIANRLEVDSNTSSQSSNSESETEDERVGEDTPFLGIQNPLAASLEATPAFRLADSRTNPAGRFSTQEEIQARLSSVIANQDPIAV
Torsin-1A-interacting protein 2 (Homo sapiens), sequence (Q8NFQ8 whole entry, looked up): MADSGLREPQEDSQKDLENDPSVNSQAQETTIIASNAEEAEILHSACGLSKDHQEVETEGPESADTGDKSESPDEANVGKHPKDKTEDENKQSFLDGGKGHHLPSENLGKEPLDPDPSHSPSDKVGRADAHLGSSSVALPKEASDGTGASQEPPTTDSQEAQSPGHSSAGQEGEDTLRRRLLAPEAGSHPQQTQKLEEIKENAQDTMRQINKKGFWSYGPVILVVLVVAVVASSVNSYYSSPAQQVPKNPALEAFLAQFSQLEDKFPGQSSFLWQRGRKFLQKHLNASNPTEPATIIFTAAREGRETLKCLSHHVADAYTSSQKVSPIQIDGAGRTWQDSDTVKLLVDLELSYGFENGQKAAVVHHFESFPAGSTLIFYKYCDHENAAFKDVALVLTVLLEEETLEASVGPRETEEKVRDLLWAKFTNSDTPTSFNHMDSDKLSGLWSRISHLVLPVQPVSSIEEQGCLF

For `CC(CCC(=O)OC[C@H]1O[C@H](C#Cc2ccccc2)C=C[C@@H]1Oc1ccc(C)cc1)=NOC(C)CN1CCCc2nc(C)c(C)cc21` (stereo not given in full), the composite z-score was -0.293 in [1]; 0.0877 in test [2]; -0.0783 in [3]; 0.413 in [4]; 0.869 in test [5]; 0.617 in test [6]. For the same compound, the composite z-score in test [7] is 0.684; in test [9], 0.69; in test [10] it was -0.0319; in test [11] it was 1.33; in [15] it was 1.5; in [17], -0.0849. Besides, the composite z-score in [18] is 0.538; in test [19] it was 0.894; in [20], -0.0267. Besides, the z-score in test [8] was 0.517 (inactive); in test [12] it was 2.01 (inactive); in test [13], -1.77 (inactive); in test [14], -0.49 (inactive); in test [16], 0.915 (inactive).

Regarding `O=C1CCCC=C1C(O)c1ccc([N+](=O)[O-])cc1` (stereo not given), the composite z-score in test [1] is -0.396; in test [2], 0.267; in test [3] it was -0.187; in test [4] it was 0.535; in [5], 0.254; in [6] it was -0.832. Also, the composite z-score was -0.0876 in test [7]; -0.315 in test [9]; -0.355 in test [10]; 0.0679 in [11]; -0.33 in [15]; -0.114 in [17]. Besides, the composite z-score in [18] came out at 0.111; in [19] it was 0.273; in test [20], 0.613. Moreover, the z-score in test [8] was 0.925 (inactive); in test [12] it was -0.293 (inactive); in [13] it was 0.0434 (inactive); in test [14], -0.289 (inactive); in test [16], 0.999 (inactive).

Regarding `O=C1C=C[C@@H](O)[C@@H]2[C@@H]3C(=O)N(C4CCCCC4)C(=O)[C@@H]3CC[C@@H]12`, the composite z-score was 0.585 in test [1]; 0.0002 in test [2]; -0.189 in [3]; 0.442 in test [4]; 0.545 in [5]; 0.305 in [6]. Besides, the composite z-score in [7] was 0.968; in [9] it was 0.265; in test [10] it was 0.0373; in test [11], 0.299; in test [15], 0.548; in test [17] it was -0.0678. In addition, the results for the composite z-score in test [18], in [19] and in test [20] were 0.277, 0.818 and 0.0587, respectively. The z-score in test [8] is -0.325 (inactive); in [12] it was 0.126 (inactive); in [13], -1.32 (inactive); in test [14], -1.27 (inactive); in test [16] it was -0.115 (inactive).

Consider `CCOC(=O)CCN1C(=O)[C@H]2[C@H]3[C@H](O)[C@H](O)CC(=NO[C@@H]4O[C@H](CO)[C@@H](O)[C@H](O)[C@H]4O)[C@@H]3CC[C@H]2C1=O`, for which the composite z-score in test [1] was -0.512; in test [2], 1.86; in test [3], -0.129; in test [4], 1.04; in [5], 1.31; in [6], 0.254. Moreover, the composite z-score was 1.14 in test [7]; 0.675 in test [9]; -0.0296 in [10]; 1.52 in test [11]; 0.7 in test [15]; -0.0598 in test [17]. Moreover, the composite z-score was found to be 0.381 in test [18], 1.09 in test [19] and 0.176 in test [20]. Also, the z-score is -0.389 (inactive) in [8]; -0.476 (inactive) in test [12]; -0.664 (inactive) in [13]; -0.933 (inactive) in [14]; 0.283 (inactive) in test [16].

Regarding `COc1ccc(COC(=O)NN=C2C[C@@H](O)[C@@H](O)[C@@H]3[C@@H]4C(=O)N([C@@H](C)c5ccccc5)C(=O)[C@@H]4CC[C@H]23)cc1`, the composite z-score in [1] was 1.87; in test [2], 0.287; in [3], -0.0614; in [4], -0.129; in test [5] it was -0.249; in [6], -0.413. Moreover, the composite z-score in test [7] is -0.592; in test [9], 0.951; in test [10], -0.226; in [11], -0.517; in test [15], 0.621; in test [17], 0.484. Also, the figures for the composite z-score in test [18], in [19] and in [20] were -0.245, -0.184 and -0.137, respectively. Moreover, the z-score in [8] was -0.797 (inactive); in test [12], -0.21 (inactive); in test [13], -0.0145 (inactive); in test [14] it was -0.556 (inactive); in test [16] it was 0.92 (inactive).

The values above are taken from PubChem BioAssay.
